Several values for one entry are separate records, joined by “and”; a condition that tells them apart may be missing. Equal entries are not always repeated. In all, about 5,500 compounds went through this assay and about 2,000 (36%) were called active. Inconclusive results (about 18%) are left out. Cut-off read from the data, not from the text of the source: active = normalized growth mostly below about 0.91 (no sharp cut-off); inconclusive = no clear call, values can overlap the other calls; inactive = mostly above about 0.92. The list shows a part of the results.
Assay: chemical genetic growth profiling, strain panel (AID 1159580);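 note: tested at 20 µM; growth read once vehicle control cultures reached saturation at 30 °C; 1 = growth at the plate median or of vehicle wells; lower values mean less growth of the strain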
Details: S. cerevisiae deletion strains, growth OD

Measured: normalized growth

CCCCCC/C=C\CCCCCCCc1cccc(O)c1C(=O)O
inactive: locus YAL013W, strain DEP1, stronger effect = lower value 1.08 | locus YAL021C, strain ccr4, stronger effect = lower value 0.972 | locus YAL026C, strain drs2, stronger effect = lower value 0.979 | locus YAL030W, strain snc1, stronger effect = lower value 0.974 | locus YBL061C, strain skt5, stronger effect = lower value 0.98 | locus YBR009C, strain hhf1, stronger effect = lower value 0.997 | locus YBR021W, strain FUR4, stronger effect = lower value 0.929 | locus YBR023C, strain chs3, stronger effect = lower value 0.967 | locus YBR171W, strain sec66, stronger effect = lower value 1.05 | locus YBR229C, strain ROT2, stronger effect = lower value 0.988 | locus YBR231C, strain swc5, stronger effect = lower value 0.942 | locus YBR279W, strain paf1, stronger effect = lower value 0.984 | locus YCL011C, strain gbp2, stronger effect = lower value 0.95 | locus YCL016C, strain dcc1, stronger effect = lower value 0.989 | locus YCL029C, strain bik1, stronger effect = lower value 0.985 | locus YCL061C, strain MRC1, stronger effect = lower value 0.989 | locus YCL069W, strain vba3, stronger effect = lower value 0.938 | locus YCR088W, strain abp1, stronger effect = lower value 0.972 | locus YDL005C, strain med2, stronger effect = lower value 0.958 | locus YDL035C, strain GPR1, stronger effect = lower value 1.05 | locus YDL040C, strain nat1, stronger effect = lower value 0.967 | locus YDL074C, strain BRE1, stronger effect = lower value 0.992 | locus YDL101C, strain DUN1, stronger effect = lower value 1.01 | locus YDL185W, strain tfp1, stronger effect = lower value 1.01 | locus YDL192W, strain arf1, stronger effect = lower value 1 | locus YDR001C, strain nth1, stronger effect = lower value 0.983 | locus YDR069C, strain doa4, stronger effect = lower value 0.971 | locus YDR101C, strain arx1, stronger effect = lower value 0.987 | locus YDR137W, strain rgp1, stronger effect = lower value 0.939 | locus YDR150W, strain NUM1, stronger effect = lower value 1.04 | locus YDR159W, strain sac3, stronger effect = lower value 0.974 | locus YDR162C, strain NBP2, stronger effect = lower value 1.06 | locus YDR195W, strain ref2 0.975 | locus YDR297W, strain sur2, stronger effect = lower value 0.979 | locus YDR318W, strain mcm21, stronger effect = lower value 0.995 | locus YDR334W, strain swr1, stronger effect = lower value 0.956 | locus YDR335W, strain msn5, stronger effect = lower value 0.975 | locus YDR388W, stronger effect = lower value 1.01 | locus YDR392W, strain spt3, stronger effect = lower value 0.813 | locus YDR502C, strain sam2, stronger effect = lower value 1.01 | locus YEL003W, strain gim4, stronger effect = lower value 0.982 | locus YEL037C, strain rad23, stronger effect = lower value 0.965 | locus YEL061C, strain CIN8 (second series), stronger effect = lower value 0.953 | locus YEL061C, strain CIN8, stronger effect = lower value 1.01 | locus YER015W, strain faa2, stronger effect = lower value 0.982 | locus YER016W, strain bim1, stronger effect = lower value 0.976 | locus YER110C, stronger effect = lower value 0.981 | locus YER111C, strain swi4, stronger effect = lower value 0.947 | locus YER155C, strain BEM2, stronger effect = lower value 0.991 | locus YER167W, strain BCK2, stronger effect = lower value 1.01 | locus YFR010W, strain ubp6, stronger effect = lower value 0.993 | locus YGL078C, strain dbp3, stronger effect = lower value 0.995 | locus YGL086W, strain mad1, stronger effect = lower value 0.989 | locus YGL167C, strain pmr1, stronger effect = lower value 0.966 | locus YGL173C, strain kem1, stronger effect = lower value 0.976 | locus YGL227W, strain vid30, stronger effect = lower value 0.955 | locus YGL240W, strain doc1, stronger effect = lower value 0.976 | locus YGL248W, strain PDE1, stronger effect = lower value 1.01 | locus YGL253W, strain hxk2, stronger effect = lower value 0.975 | locus YGR135W, strain pre9, stronger effect = lower value 1.03 | locus YGR252W, strain gcn5, stronger effect = lower value 1.04 | locus YHR013C, strain ard1, stronger effect = lower value 0.956 | locus YHR027C, strain rpn1, stronger effect = lower value 0.992 | locus YHR030C, strain SLT2, stronger effect = lower value 1 | locus YHR079C, strain IRE1 (second series), stronger effect = lower value 0.992 | locus YHR079C, strain IRE1, stronger effect = lower value 1.01 | locus YHR094C, strain hxt1, stronger effect = lower value 0.992 | locus YHR129C, strain ARP1, stronger effect = lower value 0.998 | locus YHR142W, strain chs7, stronger effect = lower value 0.974 | locus YHR200W, strain rpn10, stronger effect = lower value 1 | locus YIL066C, strain RNR3, stronger effect = lower value 1.03 | locus YIL073C, strain SPO22, stronger effect = lower value 1.3 | locus YIL125W, strain kgd1, stronger effect = lower value 0.994 | locus YIR030C, strain dcg1, stronger effect = lower value 0.995 | locus YJL092W, strain hpr5, stronger effect = lower value 0.941 | locus YJL095W, strain BCK1 (second series), stronger effect = lower value 0.97 | locus YJL095W, strain BCK1, stronger effect = lower value 0.991 and 0.952 | locus YJL115W, strain asf1, stronger effect = lower value 0.972 | locus YJL129C, strain trk1, stronger effect = lower value 0.914 | locus YJL134W, strain LCB3, stronger effect = lower value 1 | locus YJL154C, strain vps35, stronger effect = lower value 0.971 | locus YJL164C, strain tpk1, stronger effect = lower value 0.999 | locus YJL166W, strain qcr8, stronger effect = lower value 0.976 | locus YJL168C, strain set2, stronger effect = lower value 0.988 | locus YJL187C, strain SWE1 (second series), stronger effect = lower value 0.997 | locus YJR043C, strain POL32, stronger effect = lower value 1.06 | locus YJR066W, strain TOR1, stronger effect = lower value 0.968 | locus YKL009W, strain mrt4, stronger effect = lower value 1.02 | locus YKL068W, stronger effect = lower value 1.01 | locus YKL085W, strain MDH1 (second series), stronger effect = lower value 0.997 | locus YKL085W, strain MDH1, stronger effect = lower value 0.997 | locus YKL160W, strain elf1, stronger effect = lower value 0.997 | locus YKL190W, strain CNB1, stronger effect = lower value 1.06 | locus YKR001C, strain vps1, stronger effect = lower value 0.989 | locus YKR026C, strain gcn3, stronger effect = lower value 0.961 | locus YKR091W, strain srl3, stronger effect = lower value 0.978 | locus YLL001W, strain dnm1, stronger effect = lower value 0.988 | locus YLL026W, stronger effect = lower value 0.974 | locus YLL041C, strain sdh2, stronger effect = lower value 0.989 | locus YLR027C, strain aat2, stronger effect = lower value 0.986 | locus YLR039C, strain RIC1, stronger effect = lower value 1.01 | locus YLR058C, strain SHM2, stronger effect = lower value 1 | locus YLR102C, strain apc9, stronger effect = lower value 0.987 | locus YLR113W, strain HOG1, stronger effect = lower value 0.946 | locus YLR221C, strain rsa3, stronger effect = lower value 0.944 | locus YLR258W, strain gsy2, stronger effect = lower value 0.957 | locus YLR262C, strain YPT6 (second series), stronger effect = lower value 0.939 | locus YLR262C, strain YPT6, stronger effect = lower value 0.977 | locus YLR268W, strain sec22, stronger effect = lower value 0.991 | locus YLR320W, strain mms22, stronger effect = lower value 0.951 | locus YLR330W, strain CHS5, stronger effect = lower value 1.06 | locus YLR342W, strain FKS1 (second series), stronger effect = lower value 1.03 | locus YLR342W, strain FKS1, stronger effect = lower value 0.964 | locus YLR357W, strain rsc2, stronger effect = lower value 0.953 | locus YLR370C, strain arc18, stronger effect = lower value 0.969 | locus YLR371W, strain rom2, stronger effect = lower value 1 | locus YLR384C, strain iki3, stronger effect = lower value 0.97 | locus YLR418C, strain cdc73, stronger effect = lower value 0.953 | locus YML016C, strain PPZ1, stronger effect = lower value 0.989 | locus YML032C, strain rad52, stronger effect = lower value 1.02 | locus YML120C, strain ndi1, stronger effect = lower value 0.973 | locus YML124C, strain tub3, stronger effect = lower value 0.985 | locus YMR078C, strain ctf18, stronger effect = lower value 0.999 | locus YMR129W, stronger effect = lower value 0.963 | locus YMR205C, strain PFK2, stronger effect = lower value 1.02 | locus YMR223W, strain ubp8, stronger effect = lower value 1.01 | locus YMR231W, strain pep5, stronger effect = lower value 0.999 | locus YMR263W, strain SAP30, stronger effect = lower value 1.03 | locus YMR307W, strain GAS1, stronger effect = lower value 1.01 | locus YNL067W, strain RPL9B, stronger effect = lower value 1.03 | locus YNL071W, strain lat1, stronger effect = lower value 0.97 | locus YNL183C, strain NPR1, stronger effect = lower value 0.923 | locus YNL209W, strain ssb2, stronger effect = lower value 0.974 | locus YNL233W, strain BNI4, stronger effect = lower value 1.01 | locus YNL248C, strain rpa49, stronger effect = lower value 0.983 | locus YNL250W, strain rad50, stronger effect = lower value 0.982 | locus YNL271C, strain bni1, stronger effect = lower value 0.99 | locus YNL298W, strain CLA4, stronger effect = lower value 1.01 | locus YNL307C, strain MCK1, stronger effect = lower value 0.995 | locus YNL322C, strain KRE1 (second series), stronger effect = lower value 0.949 | locus YNL322C, strain KRE1, stronger effect = lower value 1 | locus YNR049C, strain mso1, stronger effect = lower value 0.973 | locus YNR052C, strain pop2, stronger effect = lower value 1.01 | locus YOL012C, strain htz1 0.359 | locus YOL147C, strain pex11, stronger effect = lower value 0.99 | locus YOR001W, strain rrp6, stronger effect = lower value 0.927 | locus YOR061W, strain CKA2, stronger effect = lower value 0.992 | locus YOR069W, strain VPS5, stronger effect = lower value 0.995 | locus YOR070C, strain gyp1, stronger effect = lower value 0.975 | locus YOR080W, strain dia2, stronger effect = lower value 0.988 | locus YOR083W, strain WHI5, stronger effect = lower value 1 | locus YOR106W, strain vam3, stronger effect = lower value 0.985 | locus YOR136W, strain idh2, stronger effect = lower value 0.988 | locus YOR144C, strain elg1, stronger effect = lower value 0.994 | locus YOR184W, strain ser1, stronger effect = lower value 0.999 | locus YOR231W, strain MKK1, stronger effect = lower value 0.997 | locus YOR265W, strain rbl2, stronger effect = lower value 0.987 | locus YOR270C, strain vph1, stronger effect = lower value 1.01 | locus YOR290C, strain snf2, stronger effect = lower value 1 | locus YOR316C, strain cot1, stronger effect = lower value 0.986 | locus YPL051W, strain arl3, stronger effect = lower value 0.974 | locus YPL078C, strain atp4, stronger effect = lower value 0.971 | locus YPL106C, strain sse1, stronger effect = lower value 1.01 | locus YPL240C, strain hsp82, stronger effect = lower value 0.959 | locus YPL241C, strain CIN2, stronger effect = lower value 0.997 | locus YPL256C, strain CLN2, stronger effect = lower value 0.981 | locus YPR119W, strain clb2, stronger effect = lower value 0.985 | locus YPR141C, strain kar3, stronger effect = lower value 0.982 | locus YPR163C, strain tif3, stronger effect = lower value 0.99 | locus YPR167C, strain met16, stronger effect = lower value 1 | strain wtn01, stronger effect = lower value 0.995
active: locus YER155C, strain BEM2 (second series), stronger effect = lower value 0.843 | locus YMR058W, strain fet3, stronger effect = lower value 0.734 | locus YMR125W, strain sto1, stronger effect = lower value 0.852
